The results in this text go back to PubChem BioAssay.

Test [1] deals with Human papillomavirus type 1a protein E7 (residues 44-93). The experiment in a line: HPV1a E7 fragment binders on microarrays, primary screen, biochemical, small-molecule microarray, residues 44-93, 635 nm fluorescence (AID 1108).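 Note: E7 fragment applied at 1 µg/mL in TBST for 1 h at 4 C; score combines spot fluorescence with its signal to noise ratio.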 The settings on record: small-molecule microarray binding, fluorescence 635 nm; higher = more signal.
A short description of test [2]: modulators of HCV replicon luciferase signal, primary screen, HCV replication inhibitor project, Huh7 cells, luciferase reporter (AID 1109).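 Note: huh7 hepatoma cells harbouring a luciferase neomycin HCV replicon reporter; luciferase luminescence as measure of HCV replicon replication; test concentration not given here.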 As to conditions: 48 h, higher = more signal. In general terms: Replicon systems follow genome replication, usually without infectious particles.
Test [3] concerns the target Left-right determination factor 2 (Homo sapiens) (UniProt O00292). Put plainly: LEFTY2 binders on small-molecule microarrays, primary screen, biochemical, small-molecule microarray, 635 nm fluorescence scan (AID 1110). The settings on record: LEFTY2 binding, higher = more signal.
In test [4] the target is Calmodulin-1 (Homo sapiens) (UniProt P0DP23). The experiment in a line: CALM1 binders on microarrays, EGTA buffer, profiling panel, biochemical, small-molecule microarray, Cy5-labelled CALM1 (AID 1111).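 Note: labelled calmodulin applied in Tris saline Tween buffer holding calcium plus EGTA and DTT.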 The settings on record: Cy5-CALM1 binding fluorescence, higher = more signal.
For test [5] the target is unchanged. The experiment in a line: calcium-bound CALM1 binders on microarrays, profiling panel, artefact control for SMM control-protein annotation, biochemical, small-molecule microarray, Cy5-labelled CALM1, plus calcium (AID 1112).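 Note: score merges spot fluorescence with signal to noise from triplicate slides.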 The settings on record: Cy5-CALM1 binding fluorescence, higher = more signal.
A short description of test [6]: small-molecule microarray binders of probe aWnt5a, primary screen, biochemical, biotinylated probe, 635/667 nm fluorescence (AID 1113).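 Note: score merges 667 nm fluorescence intensity with signal-to-noise per printed feature.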 The settings on record: higher = more signal.
A short description of test [7]: small-molecule microarray binders of probe aShh, primary screen, biochemical, biotinylated probe, 635/667 nm fluorescence (AID 1114).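 Note: probe is biotin-labelled aShh protein from a stem cell growth factor screen; measures binding of labelled protein to compounds printed on the slide; score merges feature fluorescence at 667 nm with signal-to-noise.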 As to conditions: higher = more signal.
Test [8] is described as follows: small-molecule microarray binders of probe aNog, primary screen, biochemical, biotinylated probe, 635/667 nm fluorescence (AID 1115).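 Note: probe is biotinylated aNog protein used at 0.15 µg/mL for 1 h at 4 C; z-score combines 667 nm fluorescence of each spot with its signal to noise.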 As to conditions: higher = more signal.
For test [9], the target named is Torsin-1A-interacting protein 1 (Homo sapiens) (UniProt Q5JTV8). The experiment in a line: LAP1 binders from COS7 cell lysate, primary screen, small-molecule microarray, 635/667 nm fluorescence (AID 1116). As to conditions: COS7-hLAP1 lysate binding, 635 nm fluorescence, higher = more signal.
Test [10] addresses Alpha-bungarotoxin (Bungarus multicinctus) (UniProt P60615). Put plainly: alpha-bungarotoxin binders on microarray, profiling panel, artefact control for SMM control protein annotation, biochemical, small-molecule microarray, Alexa647 label, 635/667 nm fluorescence (AID 1117). As to conditions: alpha-BTX-A647 binding fluorescence, higher = more signal.
The target of another test is Albumin (Bos taurus) (UniProt P02769). Put plainly: bovine serum albumin binders on microarray, profiling panel, artefact control for SMM control protein annotation, biochemical, small-molecule microarray, Alexa647 label, 635/667 nm fluorescence (AID 1118).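 Note: score merges 667 nm emission intensity and signal-to-noise per printed compound spot.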 The settings on record: BSA-A647 binding, fluorescence 635 nm, higher = more signal.
A short description of test [11]: small-molecule microarray binders of probe aXIP, primary screen, biochemical, NeuroSMM set, 635/667 nm fluorescence (AID 1119).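 Note: probe is the protein aXip251-270 applied at 1 µg/mL to compound-printed slides; binding of probe to printed compounds measured as 667 nm fluorescence plus signal to noise.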 The settings on record: higher = more signal, called active from +8 up or from −8 down.
Test [12] can be described thus: small-molecule binders of probe aNOTCH3, primary screen, biochemical, small-molecule microarray, 635/667 nm fluorescence (AID 1120).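 Note: probe is a biotin-tagged antibody raised against NOTCH3 rather than NOTCH3 protein; score merges spot fluorescence near 667 nm with spot signal to noise.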 The settings on record: higher = more signal.
Test [13] is described as follows: small-molecule binders of probe aNOTCH2, primary screen, biochemical, small-molecule microarray, 635/667 nm fluorescence (AID 1121).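 Note: score merges feature fluorescence read at 667 nm with its signal to noise.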 The settings on record: higher = more signal.
Test [14] has as its target Carbonic anhydrase 2 (Homo sapiens) (UniProt P00918). The experiment in a line: CAII small-molecule binders, profiling panel, biochemical, small-molecule microarray, Alexa647-labelled CAII (AID 1122). The settings on record: CAII-A647 binding fluorescence, higher = more signal.
A short description of test [15]: COS7 lysate on small-molecule microarray, probe aHis, 635 nm (AID 1123).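 Note: z-score combines 667nm fluorescence intensity with signal-to-noise per printed compound spot.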 As to conditions: COS7 cell lysate, fluorescence, higher = more signal.
Test [16] in a line: compound binding in COS7 lysate, probe aLAP1, primary screen, cell lysate, small-molecule microarray (AID 1124).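 Note: lysate comes from COS7 cells expressing LAP1 and is applied at 0.3 µg/mL; score merges spot fluorescence near 667 nm with signal-to-noise over triplicate slides.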 The settings on record: probe aLAP1, fluorescence, higher = more signal.
Another test has as its system Sam68 (KHDRBS1). The experiment in a line: Sam68 small-molecule binders, primary screen, biochemical, small-molecule microarray, 635 nm fluorescence (AID 1125).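 Note: score merges 667 nm channel intensity with signal to noise over triplicate slides.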 As to conditions: small-molecule microarray binding, higher = more signal.
The test system of test [17] is Chordin-like protein 2 (CHRDL2). The experiment in a line: CHRDL2 small-molecule binders, primary screen, biochemical, small-molecule microarray, 635 nm fluorescence (AID 1126).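 Note: printed compound slides probed with Chrdl2 protein at 4 µg/mL for 1 h at 4 C; score merges 667 nm emission intensity with signal to noise over three replicate slides.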 The settings on record: small-molecule microarray binding, fluorescence 635 nm; higher = more signal.
Test [18] has as its target Concanavalin-A (Canavalia ensiformis) (UniProt P02866). The experiment in a line: ConA small-molecule binders, primary screen, artefact control for SMM control protein annotation, biochemical, small-molecule microarray, Alexa647 label, 635 nm (AID 1127).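 Note: z combines 667 nm emission intensity with signal-to-noise across three replicate slides.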 As to conditions: ConA-A647 binding fluorescence, higher = more signal.

Calls of active or inactive are those of the source.

Chain of Concanavalin-A (Canavalia ensiformis) (P02866 whole entry, looked up): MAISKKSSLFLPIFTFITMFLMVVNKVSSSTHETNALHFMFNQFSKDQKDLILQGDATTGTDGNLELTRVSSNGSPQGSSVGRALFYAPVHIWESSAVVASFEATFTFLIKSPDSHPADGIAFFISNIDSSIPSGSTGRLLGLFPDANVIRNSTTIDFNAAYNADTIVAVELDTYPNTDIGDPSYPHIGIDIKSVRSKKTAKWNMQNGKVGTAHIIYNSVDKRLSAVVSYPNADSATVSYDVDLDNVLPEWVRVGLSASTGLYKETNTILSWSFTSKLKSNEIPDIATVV
Chain of Torsin-1A-interacting protein 1 (Homo sapiens) (Q5JTV8 whole entry, looked up): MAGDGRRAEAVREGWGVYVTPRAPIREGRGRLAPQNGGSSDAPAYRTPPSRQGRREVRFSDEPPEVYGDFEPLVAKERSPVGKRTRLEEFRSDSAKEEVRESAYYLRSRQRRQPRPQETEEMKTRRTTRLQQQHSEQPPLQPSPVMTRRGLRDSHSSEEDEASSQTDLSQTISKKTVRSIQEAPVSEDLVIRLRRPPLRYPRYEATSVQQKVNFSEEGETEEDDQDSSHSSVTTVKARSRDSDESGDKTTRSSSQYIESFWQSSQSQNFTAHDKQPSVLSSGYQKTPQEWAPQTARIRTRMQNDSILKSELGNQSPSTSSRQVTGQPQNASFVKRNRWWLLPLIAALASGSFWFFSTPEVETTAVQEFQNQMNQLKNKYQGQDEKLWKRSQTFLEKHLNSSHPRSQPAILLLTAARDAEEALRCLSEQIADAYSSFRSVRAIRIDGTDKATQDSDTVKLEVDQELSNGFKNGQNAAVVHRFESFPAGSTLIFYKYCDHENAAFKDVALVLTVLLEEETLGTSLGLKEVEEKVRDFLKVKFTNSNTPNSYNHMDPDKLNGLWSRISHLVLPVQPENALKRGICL
Chain of Left-right determination factor 2 (Homo sapiens) (O00292 whole entry, looked up): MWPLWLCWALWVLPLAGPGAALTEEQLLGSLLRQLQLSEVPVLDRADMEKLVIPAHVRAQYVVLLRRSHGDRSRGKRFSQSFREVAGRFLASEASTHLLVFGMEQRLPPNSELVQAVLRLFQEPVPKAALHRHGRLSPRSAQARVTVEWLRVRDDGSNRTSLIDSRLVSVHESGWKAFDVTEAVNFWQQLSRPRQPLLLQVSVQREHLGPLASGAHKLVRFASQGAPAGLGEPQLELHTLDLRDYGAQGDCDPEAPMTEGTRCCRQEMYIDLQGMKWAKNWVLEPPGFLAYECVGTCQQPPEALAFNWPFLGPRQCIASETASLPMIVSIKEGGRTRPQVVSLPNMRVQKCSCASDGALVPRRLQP
Chain of Albumin (Bos taurus) (P02769 whole entry, looked up): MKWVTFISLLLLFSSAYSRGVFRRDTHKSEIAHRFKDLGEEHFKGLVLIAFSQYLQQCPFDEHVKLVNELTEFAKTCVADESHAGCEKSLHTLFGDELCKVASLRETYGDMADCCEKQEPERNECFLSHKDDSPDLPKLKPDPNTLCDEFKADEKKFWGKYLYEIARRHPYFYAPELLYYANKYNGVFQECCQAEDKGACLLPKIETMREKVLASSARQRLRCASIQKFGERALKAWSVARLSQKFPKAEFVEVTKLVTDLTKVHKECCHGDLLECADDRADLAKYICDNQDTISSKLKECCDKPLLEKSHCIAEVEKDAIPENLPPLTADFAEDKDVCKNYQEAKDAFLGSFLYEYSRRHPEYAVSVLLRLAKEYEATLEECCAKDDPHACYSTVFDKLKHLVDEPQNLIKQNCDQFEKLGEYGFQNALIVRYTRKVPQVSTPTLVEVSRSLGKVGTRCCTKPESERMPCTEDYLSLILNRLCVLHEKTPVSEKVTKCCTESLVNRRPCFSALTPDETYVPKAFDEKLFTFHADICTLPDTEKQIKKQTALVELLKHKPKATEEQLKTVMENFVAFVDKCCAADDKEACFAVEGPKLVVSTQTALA
Chain of Alpha-bungarotoxin (Bungarus multicinctus) (P60615 whole entry, looked up): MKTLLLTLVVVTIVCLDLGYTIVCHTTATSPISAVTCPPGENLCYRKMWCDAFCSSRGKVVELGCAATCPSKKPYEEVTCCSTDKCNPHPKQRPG

For `O=C1O[C@H](c2ccccc2)[C@H](c2ccccc2)N2[C@H]1[C@@H](C(=O)NC[C@H](O)c1ccccc1)[C@]1(C(=O)Nc3ccccc31)[C@H]2c1ccccc1OCCO`, the composite z-score in [1] was 1.4; in test [3], -0.11; in test [4], 1.31; in test [5], 0.376; in test [6], -0.027; in [7], 1.47. In addition, the composite z-score was 2.84 in [8]; 1.41 in [9]; 2.46 in test [10]; 0.426 in the test with Albumin (Bos taurus); -0.171 in test [12]; -0.138 in test [13]. Moreover, the composite z-score in test [14] came out at 0.613; in [15], 1.84; in [16], 0.571; in the test with Sam68 (KHDRBS1) it was 0.772; in test [17] it was 0.0939; in [18], 1.02. In test [2], this compound had a z-score of -3.34. For the same compound, the composite Z-score in test [11] is 0.16 (inactive).

For `CC(C)(C)OC(=O)CC[C@@]1(C(=O)N2CCCCC2)N=C(c2ccc(OCCCO)cc2)O[C@@H]1c1ccccc1N=[N+]=[N-]`, the composite z-score in test [1] is 1.03; in [3], 0.503; in [4], 1.07; in [5], 0.398; in [6], 0.0434; in [7], 0.0638. In addition, the composite z-score is 1.92 in [8]; 1.27 in [9]; 0.451 in test [10]; 0.943 with Albumin (Bos taurus); 0.4 in test [12]; 0.127 in test [13]. The composite z-score in [14] worked out at 0.775; in [15] it was 2.94; in [16], 1.58; in the test on Sam68 (KHDRBS1), 1.29; in test [17], 0.142; in [18] it was 1.17. This compound had a z-score in [2] of 0.0393. For the same compound, in test [11], the composite Z-score was -0.15 (inactive).

For the compound `COC(=O)[C@@]1(Cc2ccc(OC)cc2)[C@H]2c3cc(C(=O)N4CCCC4)n(CCc4ccc(O)c(OC)c4)c3C[C@H]2CN1C(=O)c1ccccc1`, the composite z-score in test [1] was 0.333; in test [3] it was -0.448; in [4], 0.346; in test [5], 0.225; in test [6], 0.114; in [7] it was 0.03. Besides, the composite z-score in test [8] came to 1.03; in test [9] it was 0.39; in test [10] it was 0.184; with Albumin (Bos taurus), 0.952; in test [12] it was 0.23; in test [13], 0.12. Also, the composite z-score in [14] is 0.742; in test [15], 2.28; in test [16], 0.191; in the test on Sam68 (KHDRBS1) it was -0.295; in test [17] it was -0.508; in test [18] it was 0.173. Moreover, in [2], the z-score is -0.917. Besides, the composite Z-score in test [11] was 0.683 (inactive).

For the compound `C=C(/C(=C/C[C@@H](OC(=O)c1ccncc1)c1cccc(OCCO)c1)c1cc(C(=O)OC)ccc1OC)C(C)C`, the composite z-score in [1] was 0.903; in test [3], 0.521; in test [4], 0.0576; in [5] it was -0.412; in test [6] it was -0.101; in test [7], 0.131. Moreover, the composite z-score was 0.0051 in [8]; 1.11 in [9]; 0.462 in test [10]; 0.482 in the test with Albumin (Bos taurus); 0.19 in test [12]; -0.0207 in test [13]. For the same compound, the composite z-score in test [14] was 0.597; in [15] it was 1.23; in [16] it was 0.763; in the test on Sam68 (KHDRBS1), 1.21; in test [17], 0.859; in test [18], 0.996. The z-score in [2] is -2.94. In addition, the composite Z-score in [11] was 0.25 (inactive).

`COc1ccccc1CN1C(=O)c2ccccc2[C@@H](C(=O)NCC(C)C)[C@@H]1c1ccc(CO)cc1`: the composite z-score is 1.05 in test [1]; 0.13 in test [3]; 0.139 in test [4]; -0.0968 in [5]; -0.196 in test [6]; -0.776 in test [7]. For the same compound, the composite z-score in [8] is -0.0069; in test [9], 0.741; in [10] it was -0.544; in the test with Albumin (Bos taurus), -0.325; in test [12], -0.236; in [13] it was -0.0226. The composite z-score in test [14] was 0.623; in test [15] it was 0.368; in test [16] it was 0.537; in the test with Sam68 (KHDRBS1), -0.134; in [17] it was 0.0987; in [18] it was 0.358. The z-score in test [2] is -0.541. The composite Z-score in test [11] is 0.0829 (inactive).

In the case of `O=C1C[C@@](C(=O)NCc2ccccc2)(c2ccc([N+](=O)[O-])cc2)[C@@H](c2ccc(CO)cc2I)N1C1CCCCC1`, the composite z-score in test [1] was 1.14; in [3] it was 0.597; in test [4], 0.261; in test [5], 0.315; in test [6], 0.0733; in test [7], 0.192. The composite z-score is -0.175 in test [8]; 0.52 in [9]; 0.414 in [10]; -0.13 in the test with Albumin (Bos taurus); 0.446 in [12]; 0.202 in test [13]. Moreover, the composite z-score in [14] was 0.448; in test [15], 1.15; in test [16] it was -0.0355; in the test with Sam68 (KHDRBS1), 1.23; in [17], 0.633; in [18] it was 0.957. Also, in [2], the z-score is -2.36. Also, in test [11], the composite Z-score is -0.0966 (inactive).
